Reference: PubChem BioAssay
Calls of active or inactive are those of the source. Unless noted, no stated cut-off is given here; in the data, active means inhibition above about 31%; inactive means the rest.

assay: reversal of MRP1-mediated doxorubicin resistance, pilot screen, H69AR cells, doxorubicin co-treatment (AID 601;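 active means viability loss from added drug above about 55%, and viability with drug at most 40%, in both replicates, limit read from the data, passing the limit was not always enough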); conditions: H69AR cells + 2 uM doxorubicin, CellTiter-Glo, 72 h; at 10 µM; stronger effect = higher value

SMILES	differential viability (reversal)
Cc1csc(NC(=O)c2sc3nc(-c4cccs4)ccc3c2N)n1	-12.4% (inactive)
COCCCNC(=O)c1c(N)n(-c2cccc(S(N)(=O)=O)c2)c2nc3ccccc3nc12	-8.22% (inactive)
O=S(=O)(Cc1ccc(Cl)cc1)Nc1ccc2c(c1)OCO2	17.3% (inactive)
O=C(CSc1nnnn1-c1ccccc1)Nc1nsc(-c2ccc(Cl)cc2)n1	-0.79% (inactive)

same assay, conditions: H69AR cells + 2 uM doxorubicin, CellTiter-Glo, 72 h; measured here: viability with 2 uM doxorubicin; at 10 µM; stronger effect = lower value

SMILES	viability [%]
Cc1csc(NC(=O)c2sc3nc(-c4cccs4)ccc3c2N)n1	60.3
COCCCNC(=O)c1c(N)n(-c2cccc(S(N)(=O)=O)c2)c2nc3ccccc3nc12	75.4
O=S(=O)(Cc1ccc(Cl)cc1)Nc1ccc2c(c1)OCO2	86.8
O=C(CSc1nnnn1-c1ccccc1)Nc1nsc(-c2ccc(Cl)cc2)n1	54.8

same assay, conditions: H69AR cells, CellTiter-Glo, 72 h; compound alone cytotoxicity; at 10 µM

SMILES	viability [%]
Cc1csc(NC(=O)c2sc3nc(-c4cccs4)ccc3c2N)n1	47.9
COCCCNC(=O)c1c(N)n(-c2cccc(S(N)(=O)=O)c2)c2nc3ccccc3nc12	67.2
O=S(=O)(Cc1ccc(Cl)cc1)Nc1ccc2c(c1)OCO2	104
O=C(CSc1nnnn1-c1ccccc1)Nc1nsc(-c2ccc(Cl)cc2)n1	54

assay: 384-well plate pilot, post-Golgi transport modulator project, inhibition of yeast transport mutant growth (AID 636); conditions: absorbance 615 nm, about 18 h, stronger effect = higher value

SMILES	inhibition
Cc1csc(NC(=O)c2sc3nc(-c4cccs4)ccc3c2N)n1	0% (inactive)
COCCCNC(=O)c1c(N)n(-c2cccc(S(N)(=O)=O)c2)c2nc3ccccc3nc12	-4.13% (inactive)
O=S(=O)(Cc1ccc(Cl)cc1)Nc1ccc2c(c1)OCO2	-0.53% (inactive)
CC[C@@H]1C(=O)OC[C@@H]1Cc1cncn1C	-3.12% (inactive)
O=C(CSc1nnnn1-c1ccccc1)Nc1nsc(-c2ccc(Cl)cc2)n1	0.39% (inactive)

assay: growth suppression of yeast trafficking mutant, preliminary HTS, modulators of trafficking downstream of Golgi apparatus project, 1536-format plate, OD 615 nm (AID 637; in the data active means inhibition above about 30%); conditions: yeast transport mutant growth, absorbance 615 nm, 18 h; stronger effect = higher value

SMILES	inhibition
Cc1csc(NC(=O)c2sc3nc(-c4cccs4)ccc3c2N)n1	-6.35% (inactive)
COCCCNC(=O)c1c(N)n(-c2cccc(S(N)(=O)=O)c2)c2nc3ccccc3nc12	-0.79% (inactive)
O=S(=O)(Cc1ccc(Cl)cc1)Nc1ccc2c(c1)OCO2	4.29% (inactive)
CC[C@@H]1C(=O)OC[C@@H]1Cc1cncn1C	-5.5% (inactive)
O=C(CSc1nnnn1-c1ccccc1)Nc1nsc(-c2ccc(Cl)cc2)n1	3.33% (inactive)
